Measured values: paper PMC5540273 (PLoS ONE, 2017)

Each compound was assayed on PDGFRA.
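Further: kd values determined as follow-up on hits from a single-replicate KINOMEscan panel screen.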

| Compound | Kd [nM] |
| --- | --- |
| Cc1ccc(NC(=O)c2cccc(C#N)c2)cc1-c1ccc(C(=O)Nc2ccncc2)cc1 [GSK1398463] | 170 |
| O=C(Nc1ccccc1)Nc1ccc(Oc2ccc3nccn3n2)cc1 | 71 |
| Cn1ccc2ncnc(Oc3ccc(NC(=O)Nc4cccnc4)c(Cl)c3)c21 | 110 |

These compounds were tested on PDGFRB.

| Compound | Kd [nM] |
| --- | --- |
| Cc1ccc(NC(=O)c2cccc(C#N)c2)cc1-c1ccc(C(=O)Nc2ccncc2)cc1 [GSK1398463] | 13 |
| O=C(Nc1ccccc1)Nc1ccc(Oc2ccc3nccn3n2)cc1 | 62 |
| COc1ccc(NC(=O)Nc2ccc(C)c(-c3ccc(C(=O)Nc4ccncc4)cc3)c2)cc1 [GSK1398475] | 48 |
| O=C(Nc1n[nH]c2nc(-c3ccco3)c(Br)cc12)c1ccc(CN2CCCC2)cc1.O=C(O)[C@H](O)[C@@H](O)C(=O)O [SB-742352] | 67 |
| CC(=O)Nc1n[nH]c2ncc(-c3ccccc3)cc12 [SB-548492] | 270 |
| COc1cc2c(Nc3cccc(NC(=O)c4ccccc4)c3)ncnc2cc1OCCCN1CCOCC1 [GSK223810] | 560 |
| Cn1ccc2ncnc(Oc3ccc(NC(=O)Nc4cccnc4)c(Cl)c3)c21 | 95 |
